Many of the other results were omitted from the sample, so hits are more common in it than they were.
EZH2 inh = EZH2 (human) methyltransferase inhibition; actives 0.35% (n = 57,000); Q15910; PRC2 H3K27 methylation, DELFIA TRF, 1 h; inhibition, % at 12.5 µM;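 active means mean inhibition of replicates at least 50% and every single replicate also reaching 50%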;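 further: dimethyl H3K27 on biotinylated H3 21-44 peptide detected by antibody; plate controls were median neutral control wells for no effect and median positive control wells for full effect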
Target sequence (Q15910 whole entry, looked up): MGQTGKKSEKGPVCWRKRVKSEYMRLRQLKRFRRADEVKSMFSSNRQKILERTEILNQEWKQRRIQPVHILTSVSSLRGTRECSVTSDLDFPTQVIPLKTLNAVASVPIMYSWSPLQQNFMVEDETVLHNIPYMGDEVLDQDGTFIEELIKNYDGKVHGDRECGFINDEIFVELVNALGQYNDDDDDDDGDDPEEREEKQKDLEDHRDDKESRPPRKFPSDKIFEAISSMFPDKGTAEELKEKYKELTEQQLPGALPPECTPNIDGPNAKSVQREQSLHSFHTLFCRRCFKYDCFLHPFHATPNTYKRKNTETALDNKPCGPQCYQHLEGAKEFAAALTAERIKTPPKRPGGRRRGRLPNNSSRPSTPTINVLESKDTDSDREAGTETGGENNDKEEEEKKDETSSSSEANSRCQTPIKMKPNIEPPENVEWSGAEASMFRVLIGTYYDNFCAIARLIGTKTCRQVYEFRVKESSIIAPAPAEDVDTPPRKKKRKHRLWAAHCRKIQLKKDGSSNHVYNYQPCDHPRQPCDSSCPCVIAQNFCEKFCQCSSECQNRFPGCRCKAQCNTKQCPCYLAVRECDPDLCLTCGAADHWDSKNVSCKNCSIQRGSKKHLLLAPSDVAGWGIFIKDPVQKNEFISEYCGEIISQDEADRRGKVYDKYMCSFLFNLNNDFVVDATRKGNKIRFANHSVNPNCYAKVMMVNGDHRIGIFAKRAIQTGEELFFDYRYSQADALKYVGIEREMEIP
Active calls of the source: *.

SMILES	EZH2 inh
C[C@@H]1CN([C@@H](C)CO)S(=O)(=O)c2ccc(C#CCC3CCCC3)cc2O[C@H]1CN(C)Cc1cccc(C(=O)O)c1	62*
O=C(OC1C(c2c(O)cc(O)c(C(=O)c3ccc(O)cc3)c2O)OC(CO)C(O)C1O)c1cc(O)c(O)c(O)c1 (stereo not drawn)	56*
CC1CCN(S(=O)(=O)c2cn(CC(=O)N(C)Cc3ccccc3)c(=O)c3ccccc23)CC1	-117
CC(C)CC#Cc1ccc2c(c1)O[C@H](CN(C)Cc1ccc(C(=O)O)cc1)[C@@H](C)CN([C@H](C)CO)S2(=O)=O	70*
O=C(N/N=C/c1cc(Br)cc(Br)c1O)c1ccccc1O	11
O=c1c(O[C@@H]2O[C@H](CO)[C@@H](O)[C@H](O)[C@H]2O)c(-c2ccc(O)cc2)oc2cc(O)cc(O)c12	-5
COc1cccc(C(=O)c2oc3ccccc3c2NC(=O)COc2ccccc2)c1	-7
COC(=O)CCCCCCC(=O)N/N=C/c1ccc(OC)cc1OC	8
Nc1ncnc(NCCCN2CCOCC2)c1[N+](=O)[O-]	16
C[C@@H]1O[C@@H](Oc2ccc(C3Oc4cc(O)cc(O)c4C(=O)C3O)cc2O)[C@H](O)[C@H](O)[C@H]1O (stereo partly drawn)	97*
COc1cc(S(=O)(=O)NCCc2ccccc2)c(OC)cc1Br	-11
O=C(CCCCCC(=O)Nc1ccccc1O)N/N=C/c1ccc[nH]1	20
O/N=C/c1ccc(Cl)s1	-16
CC(Sc1nc(-c2ccccc2)c(C#N)c(=O)[nH]1)C(=O)Nc1cccc(Cl)c1 (stereo not drawn)	63*
CCC1(C)Cc2ccccc2-c2nc3[nH]nc(SCC(=O)Nc4ccc(OC)c(Cl)c4)n3c(=O)c21 (stereo not drawn)	60*
COc1cc(O)c(CC=C(C)C)cc1C(=O)/C=C/c1ccc(O)c(CC=C(C)C)c1	24
O=c1cc(-c2ccc(O)cc2)oc2cc(O[C@@H]3O[C@H](CO)[C@@H](O)[C@H](O)[C@H]3O[C@@H]3OC[C@](O)(CO)[C@H]3O)cc(O)c12	-11
CC(Sc1nc2ccccc2[nH]1)C(=O)Nc1cccc(Cl)c1 (stereo not drawn)	2
CC(=O)Nc1ccc(NC(=O)CN(c2cc(C(F)(F)F)ccc2Cl)S(C)(=O)=O)cc1	-2
CCOc1ccc2nc(NCc3cc(OC)c(OC)cc3OC)sc2c1	-13
CCOC(=O)c1c(NC(=O)C2CC(c3ccccc3Cl)=NO2)sc(C)c1C (stereo not drawn)	19
COc1ccc(CCc2cc(OC)cc(=O)o2)cc1	52*
O=C(NCc1ccccn1)c1nn2c(C(F)(F)F)cc(-c3ccccc3)nc2c1Cl	-7
O=C(CSc1nc2ccccc2[nH]1)Nc1ccc(Cl)c(Br)c1	54*
C[C@H](CO)N1C[C@H](C)[C@@H](CN(C)Cc2ccccc2)Oc2ccc(NS(=O)(=O)c3cccs3)cc2C1=O	8
SMILES	EZH2 inh
O=c1c(O[C@@H]2OC[C@H](O)[C@H](O)[C@H]2O)c(-c2ccc(O)c(O)c2)oc2cc(O)cc(O)c12	69*
O=C(/C=C/c1ccc(O)c(O)c1)OCCc1ccccc1	15
Cc1cccc(N=C2NC(=O)/C(=C/c3ccc(F)cc3)S2)c1C	42
Cc1ccnc(SCC(=O)Nc2cccc3ccccc23)n1	11
CCOc1cc(S(=O)(=O)NCCN2CCOCC2)ccc1F	-1
COc1ccc(NC(=O)CN(C)S(=O)(=O)c2ccc(C)cc2)cc1OC	0
COc1ccc(NC(=O)CSc2nc3c(cc2C#N)CCCCC3)cc1OC	-4
O=C(Nc1ccccc1C(=O)N1CCOCC1)c1ccc(CN2CCOCC2)cc1	7
O=C(CCCCC(=O)N/N=C\c1ccc2c(c1)Cc1ccccc1-2)NO	-37
COC(=O)C1=CO[C@@H](O[C@@H]2O[C@H](CO)[C@@H](O)[C@H](O)[C@H]2O)[C@H]2[C@@H]1[C@H](OC(=O)/C=C/c1ccc(O)cc1)C[C@]2(C)OC(C)=O	3
COC(=O)c1ccccc1NC(=O)CN(C)S(=O)(=O)c1ccc2ccccc2c1	15
CC(C)(C(=O)Oc1ccccc1)S(=O)(=O)c1ccc(C(F)(F)F)cn1	-7
CCOC(=O)c1c(NC(=O)CSc2ncn[nH]2)sc2c1CCCCC2	6
CCC1(C)Cc2c(sc3nc(SC)nc(SCC(=O)OC)c23)CO1 (stereo not drawn)	16
O=C(N/N=C/c1ccc(S(=O)(=O)O)o1)c1ccccn1	-23
COc1ccc(C(C)=O)c(O)c1	-3
CCCc1c(OCCCOc2ccc(OCC(=O)O)cc2)ccc(CC=O)c1O	55*
COc1ccc(NC(=O)CSc2n[nH]c(N)n2)cc1Cl	-13
O=C1CC(c2nc3ccccc3n2CCCOc2ccccc2)CN1c1ccccc1 (stereo not drawn)	7
O=C1c2cccc3cccc(c23)N1Cc1ccc(F)cc1Cl	60*
COc1ccc(OCc2nc3ccccc3n2Cc2ccccc2F)cc1	58*
O=C(CSc1nccc(=O)[nH]1)N1CCc2ccccc21	-12
Cc1nc(C)c(C(=O)C2C(=O)C(=O)N(CCN3CCOCC3)C2c2cccs2)s1 (stereo not drawn)	0
CC(=O)c1cc(C)c(O)c(COC2OC(CO)C(O)C(O)C2O)c1O (stereo not drawn)	18
CCn1c2ccccc2n2c(SCCOc3ccc(C)cc3)nnc12	23
SMILES	EZH2 inh
O=C(CCCN1C(=O)c2ccccc2C1=O)Nc1ccc(Cl)c(C(F)(F)F)c1	13
CC(C)c1onc(-c2c(Cl)cccc2Cl)c1COc1ccc(/C=C/c2cccc(C(=O)O)c2)c(Cl)c1	73*
CCOC(=O)[C@H](Cc1ccccc1)NC(=O)CN=[N+]=[N-]	16
COc1ccc(-c2coc3c(OC)c(OC)cc(OC)c3c2=O)cc1	7
O=C(CSc1n[nH]c(-c2ccccc2)n1)Nc1ccc(F)cc1	14
NCCCCCCNC(=O)[C@@H]1C[C@@H]2C(=O)NCC(=O)N2[C@@H]1c1cccc(OCCO)c1	-2
O=C(Nc1ccccc1[N+](=O)[O-])c1cccc(S(=O)(=O)Nc2ccc(I)cc2)c1	41
Cc1cc(=O)n2c3ccccc3n(CC(O)CNc3ccccc3)c2c1C#N (stereo not drawn)	-2
COC(=O)c1ccccc1NC(=O)c1ccc(NC(=O)COc2ccccc2)cc1	10
COC(=O)C(C)Sc1ncnc2scc(-c3ccc(Cl)cc3)c12 (stereo not drawn)	6
COc1cc(-c2oc3cc(O)cc(O)c3c(=O)c2OC2OC(CO)C(O)C(O)C2O)ccc1O (stereo not drawn)	56*
